Experimental data published in PubChem BioAssay (NCATS).
Several values for one entry are separate records, joined by “and”; a condition that tells them apart may be missing. Identical values can stand only once. Inconclusive results are not listed. Entries that show only a call come without a potency. Unmarked numbers belong to inactive results. Activity calls are given as the source filed them. Calls follow the shape of the dose curve; as a rule, active = well fitted curve in the direction sought with a large enough effect; inconclusive = small, poorly fitted or top-dose-only effect, or another doubt; inactive = no such curve, though single readings can be large; an effect the other way counts as inactive or inconclusive.

Experiments:
MKL-1 = assay: qHTS assay to identify novel small-molecules to repurpose for Merkel cell carcinoma treatment (AID 1296009); conditions: MCC and control cell lines, CellTiter-Glo viability, 72 h; series mostly up to 46 µM; also: nearly all actives have a fitted effect of over 60% in size; also: potency is read from the fitted curve at half-maximal effect
Summary of the method: (§1)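 qHTS format: cells treated with library compounds in DMSO across 8 (NPC) or 11 (MIPE) concentrations. Readout after 72 hr at 37 degree celsius was CellTiter-Glo luminescence.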

MKL-2 = assay: as above; conditions: MCC and control cell lines, CellTiter-Glo viability, 72 h; series mostly up to 46 µM
Summary of the method: as §1

UISO = assay: as above; conditions: MCC and control cell lines, CellTiter-Glo viability, 72 h; series mostly up to 46 µM
Summary of the method: as §1

WaGa = assay: as above; conditions: MCC and control cell lines, CellTiter-Glo viability, 72 h; series mostly up to 46 µM
Summary of the method: as §1

C33A = assay: Primary qHTS to identify gynecologic anti-cancer compounds using libraries of approved drugs and bioactive compounds (AID 1345084); conditions: Gynecologic cancer cell panel viability, ATPlite luminescence, 48 h; series mostly up to 57.5 µM; also: nearly all actives have a fitted effect of over 55% in size; also: potency is read from the fitted curve at half-maximal effect
Summary of the method: (§2)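 Luminescence from the ATPlite ATP-monitoring reagent indicates viable cell number; lower signal means cytotoxicity. Cells received compound 16 h after seeding and were exposed for 48 h across five concentrations.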

CASKI = assay: as above; conditions: Gynecologic cancer cell panel viability, ATPlite luminescence, 48 h; series mostly up to 57.5 µM
Summary of the method: as §2

Es-2 = assay: as above; conditions: Gynecologic cancer cell panel viability, ATPlite luminescence, 48 h; series mostly up to 57.5 µM
Summary of the method: as §2

HeLa = assay: as above; conditions: Gynecologic cancer cell panel viability, ATPlite luminescence, 48 h; series mostly up to 57.5 µM
Summary of the method: as §2

Hek293T = assay: as above; conditions: Gynecologic cancer cell panel viability, ATPlite luminescence, 48 h, control line for the selectivity index; series mostly up to 57.5 µM
Summary of the method: as §2

JEG-3 = assay: as above; conditions: Gynecologic cancer cell panel viability, ATPlite luminescence, 48 h; series mostly up to 57.5 µM
Summary of the method: as §2

OV90 = assay: as above; conditions: Gynecologic cancer cell panel viability, ATPlite luminescence, 48 h; series mostly up to 57.5 µM
Summary of the method: as §2

PA-1 = assay: as above; conditions: Gynecologic cancer cell panel viability, ATPlite luminescence, 48 h; series mostly up to 57.5 µM
Summary of the method: as §2

SKOV3 = assay: as above; conditions: Gynecologic cancer cell panel viability, ATPlite luminescence, 48 h; series mostly up to 57.5 µM
Summary of the method: as §2

Tov-21-G = assay: as above; conditions: Gynecologic cancer cell panel viability, ATPlite luminescence, 48 h; series mostly up to 57.5 µM
Summary of the method: as §2

Tov112D = assay: as above; conditions: Gynecologic cancer cell panel viability, ATPlite luminescence, 48 h; series mostly up to 57.5 µM
Summary of the method: as §2

[1] = Drug repurposing screens with cells derived from glioblastoma tumor samples (AID 1345199); conditions: GBM patient neurospheres viability, ATP luminescence, 48 h; also: nearly all actives have a fitted effect of over 40% in size
Summary of the method: (§3)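 Four patient lines of CD133+ GBM neurospheres were screened at several concentrations; hits were retested in those lines plus three slower-growing GBM lines, using 48-hour treatment and ATP-based viability.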

astro = assay: as above; conditions: viability, ATP luminescence, 48 h; series mostly up to 45.9 µM
Summary of the method: as §3

[2] = at 45.9 µM (top of the series), tumour line B
[3] = at 45.9 µM (top of the series), tumour line D
[4] = at 46 µM (top of the series), tumour line A
[5] = at 46.1 µM (top of the series), tumour line C

Question: For `NCCS`, which Potency (MKL-1) is on record?
Answer: Its Potency is “inactive”.

Question: What about the Potency (MKL-2) of the same compound?
Answer: Its Potency is “inactive”.

Question: What about the Potency (UISO) of the same compound?
Answer: Its Potency is “inactive”.

Question: And the Potency (WaGa)?
Answer: Its Potency is “inactive”.

Question: What about the Potency (C33A) of the same compound?
Answer: The Potency was “inactive”.

Question: And the Potency (CASKI)?
Answer: The Potency was “inactive”.

Question: And the Potency (Es-2)?
Answer: Its Potency is “inactive”.

Question: And the Potency (HeLa)?
Answer: The Potency was “inactive”.

Question: And the Potency (Hek293T)?
Answer: Its Potency is “inactive”.

Question: And the Potency (JEG-3)?
Answer: The Potency was “inactive”.

Question: And the Potency (OV90)?
Answer: Its Potency is “inactive”.

Question: And the Potency (PA-1)?
Answer: Its Potency is “inactive”.

Question: What about the Potency (SKOV3) of the same compound?
Answer: Its Potency is “inactive”.

Question: And the Potency (Tov-21-G)?
Answer: Its Potency is “inactive”.

Question: And the Potency (Tov112D)?
Answer: Its Potency is “inactive”.

Question: What about the activity, negative = cell killing [1, 2] of the same compound?
Answer: Its activity, negative = cell killing is -3.94% and -12.1%.

Question: What about the activity, negative = cell killing [1, 3] of the same compound?
Answer: The activity, negative = cell killing was -6.82% and -13.2%.

Question: And the activity, negative = cell killing [1, 4]?
Answer: The activity, negative = cell killing was -8.15% and -11.3%.

Question: And the activity, negative = cell killing [1, 5]?
Answer: Its activity, negative = cell killing is -12.7% and -9.68%.

Question: And the Potency (astro)?
Answer: Its Potency is “inactive”.

Question: With `CN(C)c1cc(NC(=O)CNC(C)(C)C)c(O)c2c1C[C@@H]1C[C@H]3[C@H](N(C)C)C(=O)C(C(N)=O)=C(O)[C@@]3(O)C(=O)C1=C2O` as the compound, how does the Potency (MKL-1) read?
Answer: Its Potency is “inactive”.

Question: What about the Potency (MKL-2) of the same compound?
Answer: The Potency was “inactive”.

Question: What about the Potency (UISO) of the same compound?
Answer: The Potency was “inactive”.

Question: And the Potency (WaGa)?
Answer: The Potency was “inactive”.

Question: And the Potency (C33A)?
Answer: Its Potency is “inactive”.

Question: And the Potency (CASKI)?
Answer: Its Potency is “inactive”.

Question: What about the Potency (Es-2) of the same compound?
Answer: The Potency was “inactive”.

Question: And the Potency (HeLa)?
Answer: Its Potency is “inactive”.

Question: What about the Potency (Hek293T) of the same compound?
Answer: The Potency was “inactive”.

Question: And the Potency (JEG-3)?
Answer: The Potency was “inactive”.

Question: And the Potency (OV90)?
Answer: Its Potency is “inactive”.

Question: What about the Potency (PA-1) of the same compound?
Answer: The Potency was “inactive”.

Question: And the Potency (SKOV3)?
Answer: Its Potency is “inactive”.

Question: And the Potency (Tov-21-G)?
Answer: Its Potency is “inactive”.

Question: And the Potency (Tov112D)?
Answer: The Potency was “inactive”.

Question: What about the activity, negative = cell killing [1, 2] of the same compound?
Answer: The activity, negative = cell killing was 8.46%.

Question: And the activity, negative = cell killing [1, 3]?
Answer: Its activity, negative = cell killing is 6.87%.

Question: And the activity, negative = cell killing [1, 4]?
Answer: Its activity, negative = cell killing is -27.8%.

Question: And the activity, negative = cell killing [1, 5]?
Answer: Its activity, negative = cell killing is 0.651%.

Question: What about the Potency (astro) of the same compound?
Answer: The Potency was “inactive”.

Question: What does the source list for `COc1cc2nc(-c3ccc(N4CCN(C)CC4)cc3)nc(NCCN3CCOCC3)c2cc1OC`?
Answer: Potency (MKL-1): 23.5 nM (active); Potency (MKL-2): 105 nM (active); Potency (UISO): 118 nM (active); Potency (WaGa): 118 nM (active); Potency (C33A): inactive; Potency (Es-2): inactive; Potency (HeLa): inactive; Potency (Hek293T): inactive; Potency (JEG-3): inactive; Potency (PA-1): 15800 nM (active); Potency (Tov112D): inactive

Question: Which Potency (MKL-1) does the source give for `O=C(CCN1CCN(C(=O)OCc2cc(Cl)cc(Cl)c2)CC1)c1ccc2[nH]c(=O)oc2c1` here?
Answer: The Potency was “inactive”.

Question: What about the Potency (MKL-2) of the same compound?
Answer: Its Potency is “inactive”.

Question: What about the Potency (UISO) of the same compound?
Answer: The Potency was “inactive”.

Question: And the Potency (WaGa)?
Answer: Its Potency is “inactive”.

Question: What about the Potency (C33A) of the same compound?
Answer: The Potency was “inactive”.

Question: What about the Potency (CASKI) of the same compound?
Answer: The Potency was “inactive”.

Question: And the Potency (Es-2)?
Answer: The Potency was “inactive”.

Question: What about the Potency (HeLa) of the same compound?
Answer: Its Potency is “inactive”.

Question: What about the Potency (Hek293T) of the same compound?
Answer: Its Potency is “inactive”.

Question: And the Potency (JEG-3)?
Answer: Its Potency is “inactive”.

Question: What about the Potency (OV90) of the same compound?
Answer: Its Potency is “inactive”.

Question: And the Potency (PA-1)?
Answer: Its Potency is “inactive”.

Question: What about the Potency (SKOV3) of the same compound?
Answer: Its Potency is “inactive”.

Question: And the Potency (Tov-21-G)?
Answer: Its Potency is “inactive”.

Question: And the Potency (Tov112D)?
Answer: The Potency was “inactive”.

Question: Which results are given for `C[N+](C)(C)CC(=O)O`?
Answer: Potency (MKL-1): inactive; Potency (MKL-2): inactive; Potency (UISO): inactive; Potency (WaGa): inactive; Potency (C33A): inactive; Potency (CASKI): inactive; Potency (Es-2): inactive; Potency (HeLa): inactive; Potency (Hek293T): inactive; Potency (JEG-3): inactive; Potency (OV90): inactive; Potency (PA-1): inactive; Potency (SKOV3): inactive; Potency (Tov-21-G): inactive; Potency (Tov112D): inactive
